Reference: PubChem BioAssay AID504832 (National Center for Advancing Translational Sciences (NCATS), 2011)
Among all 310,000 compounds or so, about 18,000 (5.8%) were called active. Not shown: some 22% with an inconclusive outcome. The list comes from a sample in which actives are over-represented; it also holds similar structures and randomly drawn compounds. Unmarked numbers belong to inactive results. Calls follow the shape of the dose curve; as a rule, active = well fitted inhibition curve with a large enough effect; inconclusive = small, poorly fitted or top-dose-only effect, or another doubt; inactive = no such curve, though single readings can be large or run the other way.

Assay: Primary qHTS for delayed death inhibitors of the malarial parasite plastid, 48 hour incubation
Details: P. falciparum luciferase growth in erythrocytes; series mostly up to 28.7 µM; activity change, negative = inhibition: at the top concentration
Method in brief: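 Luciferase-expressing P. falciparum in infected erythrocytes (2% hematocrit, 0.1% parasitemia final) in RPMI 1640/0.5% Albumax were exposed to compound for 48 hours at 37 C, 5% CO2; growth read as luminescence.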
% is scaled to controls: 0 for no effect and ±100 for the full control effect; potency is read from the fitted curve at half-maximal effect.

| SMILES | Potency | activity change, negative = inhibition |
| --- | --- | --- |
| O=C(CCN1C(=O)[C@@H]2Cc3ccccc3CN2C1=O)NCCc1ccccc1 |  | 0.996% |
| Cc1ccc(C)c(N(CC(=O)NCc2ccco2)C(=O)CCC(=O)Nc2ccccn2)c1 | 14.7 µM (active) |  |
| CC(=O)N1CCN(C(=O)c2cc(-c3ccc(C)o3)nc3ccccc23)CC1 |  | 14.6% |
| O=C(Nc1ccccc1C(=O)NCCCn1ccnc1)c1ccc(Cl)cc1Cl | 9.28 µM (active) |  |
| COc1ccc(C(CNC(=O)c2cc3c(s2)CCCC3)N2CCOCC2)cc1 (configuration not stated) |  | -14.1% |
| COc1ccc(NC(=O)COC(=O)Cn2c(C)nc3ccccc32)cc1OC |  | 9.03% |
| CN(c1ccccc1)S(=O)(=O)c1cccc(NC(=O)Cc2c(F)cccc2Cl)c1 |  | -25.5% |
| CN1C(=O)/C(=C/c2ccc(C(=O)NC3CCCC3)cc2)Oc2ccccc21 |  | -20.2% |
| Cc1ccc(S(=O)(=O)CC(=O)NC(C)c2ccccc2)cc1 (configuration not stated) |  | 21.6% |
| COC(=O)c1c(NC(=O)C(=O)N2CCCCC2)sc2c1CC(C)(C)OC2 |  | -25.4% |
| O=S(=O)(c1ccccc1)N(Cc1cccc(F)c1)c1ccccc1 |  | -19.3% |
| COc1cccc(NC(=O)C/C(C)=N/NC(=O)C2CCCCC2)c1 |  | 7.61% |
| CCCCC(=O)Nc1nc(C)c(-c2csc(Nc3ccc(Cl)cc3)n2)s1 | 4.65 µM (active) |  |
| COc1ccc(Nc2nc(-c3cccnc3)nc3ccccc23)cn1 |  | 0% |
| Cc1nn(CC(=O)NC2CCCCC2)c(=O)c2cccn12 |  | 29.8% |
| Cn1nnnc1SCc1cc(=O)[nH]c2ccccc12 |  | 10.9% |
| COc1ccc(C(=O)c2c(C)c(CCC#N)n3ccccc23)c(OC)c1 |  | -8.61% |
| CCc1ccc(C(=O)OCC(=O)Nc2cccc(S(=O)(=O)NC3=NCCCCC3)c2)cc1 | 10.4 µM (active) |  |
| CCn1c(SCC(=O)NC2CC2)nnc1-c1ccccn1 |  | -6.85% |
| Cc1ccc(NS(=O)(=O)c2ccc(-c3ccc(=O)[nH]n3)o2)c(C)c1 |  | 19.5% |
| Cc1nc(NNC(=O)c2ccccc2)cc(-c2ccccc2)n1 |  | 22.6% |
| CCCS(=O)(=O)N1CCN=C1SCc1cccc(F)c1 |  | -6.09% |
| OC(COc1ccc(F)cc1Cl)CN1CCc2ccccc2C1 (configuration not stated) |  | -0.387% |
| O=C(CSc1nc2[nH]ncc2c(=O)[nH]1)Nc1ccc(F)cc1 |  | -26.2% |
| CCOc1ccc(CN2CCN(Cc3ccc4cc(F)ccc4n3)CC2CCO)cc1 (configuration not stated) |  | 7.78% |
| O=C(CCS(=O)(=O)c1ccc2c(c1)NC(=O)CS2)NCc1ccccc1Cl |  | 4.89% |

| SMILES | Potency | activity change, negative = inhibition |
| --- | --- | --- |
| CCn1c(=O)c2ccccc2n(CC(=O)N2CCCc3ccccc32)c1=O |  | -13.9% |
| NC(=O)c1cc2ccccc2o/c1=N/NC(=O)c1cccc(F)c1 |  | 59.4% |
| Cc1noc(C)c1CSCC(=O)Nc1ccc(Br)cc1Cl |  | 14.8% |
| Cc1nc(N2CCN(c3ccccn3)CC2)c2c(C)c(C(=O)Nc3ccc(F)cc3)sc2n1 | 13.1 µM (active) |  |
| COc1ccc(CCN=C2SCC(=O)N2Cc2ccccc2)cc1OC |  | -10.1% |
| CCCc1cc(=O)oc2c(C)c(OC(C)C(=O)NCC(O)c3ccccc3)ccc12 (configuration not stated) |  | -26.5% |
| COc1ccc(C(=O)N2CCN(c3ncccn3)CC2)cc1S(=O)(=O)N1CCOCC1 |  | 22% |
| CC(C)N(C(=O)COC(=O)c1ccccc1C(=O)N1CCN(c2ccc(F)cc2)CC1)C(C)C |  | -3.05% |
| O=C(Cc1c(Cl)cccc1Cl)NC1CC1 |  | 1.57% |
| CC(C)CC(=O)c1c[nH]c(C(=O)NCc2ccccc2)c1 |  | -10.2% |
| COc1ccc(C2Nc3ccccc3C(=O)N2Cc2ccccc2)cc1Cn1nnc2ccccc21 (configuration not stated) | 3.7 µM (active) |  |
| Cc1cccc(NC(=O)c2ccc([N+](=O)[O-])o2)c1 | 13.1 µM (active) |  |
| CCOC(=O)c1cc(=O)c2ccc(OCc3ccccc3)cc2o1 |  | 31.1% |
| COc1ccc(CCN(Cc2cc3cccc(C)c3[nH]c2=O)C(=O)N2CCCC2)cc1OC | 8.28 µM (active) |  |
| COc1cc(OC)c(C(=O)NCc2ccc3c(c2)OCO3)cc1OC |  | 0.912% |
| CC(C)(C)NC(=O)NCc1ccco1 |  | 13.8% |
| O=C(CSc1ccc(-c2ccco2)nn1)Nc1cccc(F)c1 |  | 20% |
| O=C(c1ccc(Cl)c(S(=O)(=O)N2CCCCCC2)c1)N1CCN(c2ccc(O)cc2)CC1 | 13.1 µM (active) |  |
| COc1ccc(Cl)cc1NC(=O)c1oc(C)nc1C |  | 24% |
| Cc1ccc(CN(CC(=O)NCC2CCCO2)S(=O)(=O)c2ccc(C)cc2)cc1 (configuration not stated) |  | 6.34% |
| C[n+]1ccc(/C=C/c2c[nH]c3ccccc23)cc1 | 0.738 µM (active) |  |
| COCc1ccc(CN2CCC(Oc3ccc(C(=O)NCc4ccccn4)cc3)CC2)o1 |  | -17.3% |
| O=C(Nc1ccccc1)OCc1cn(-c2ccc(Cl)cc2)nn1 |  | 50.9% |
| COc1cc(C2C(C#N)=C(C)NC3=C2C(=O)CC(C)(C)C3)ccc1O (configuration not stated) | 10.4 µM (active) |  |
| Cc1cc(C)n2nc(C(=O)Nc3cccc(S(=O)(=O)N4CCOCC4)c3)nc2n1 |  | 11.9% |
| O=C(CCCO)N/N=C/c1cc(Br)ccc1O |  | -7.77% |
